The GenesisPotency data set
About 3,000 (1%) of roughly 290,000 compounds were called active. Rule as the data show it: active = inhibition mostly above about 36% (no sharp cut-off); inactive = mostly below about 34%. Only a selection was taken, and actives are over-represented in it overall.

Each molecule was assayed against T1, Nucleotide-binding oligomerization domain-containing protein 1, Homo sapiens (UniProt Q9Y239) (assay: NOD1 signaling inhibitors, primary screen, cell-based, luminescence, uHTS (AID 1578)).
T1 sequence (whole entry): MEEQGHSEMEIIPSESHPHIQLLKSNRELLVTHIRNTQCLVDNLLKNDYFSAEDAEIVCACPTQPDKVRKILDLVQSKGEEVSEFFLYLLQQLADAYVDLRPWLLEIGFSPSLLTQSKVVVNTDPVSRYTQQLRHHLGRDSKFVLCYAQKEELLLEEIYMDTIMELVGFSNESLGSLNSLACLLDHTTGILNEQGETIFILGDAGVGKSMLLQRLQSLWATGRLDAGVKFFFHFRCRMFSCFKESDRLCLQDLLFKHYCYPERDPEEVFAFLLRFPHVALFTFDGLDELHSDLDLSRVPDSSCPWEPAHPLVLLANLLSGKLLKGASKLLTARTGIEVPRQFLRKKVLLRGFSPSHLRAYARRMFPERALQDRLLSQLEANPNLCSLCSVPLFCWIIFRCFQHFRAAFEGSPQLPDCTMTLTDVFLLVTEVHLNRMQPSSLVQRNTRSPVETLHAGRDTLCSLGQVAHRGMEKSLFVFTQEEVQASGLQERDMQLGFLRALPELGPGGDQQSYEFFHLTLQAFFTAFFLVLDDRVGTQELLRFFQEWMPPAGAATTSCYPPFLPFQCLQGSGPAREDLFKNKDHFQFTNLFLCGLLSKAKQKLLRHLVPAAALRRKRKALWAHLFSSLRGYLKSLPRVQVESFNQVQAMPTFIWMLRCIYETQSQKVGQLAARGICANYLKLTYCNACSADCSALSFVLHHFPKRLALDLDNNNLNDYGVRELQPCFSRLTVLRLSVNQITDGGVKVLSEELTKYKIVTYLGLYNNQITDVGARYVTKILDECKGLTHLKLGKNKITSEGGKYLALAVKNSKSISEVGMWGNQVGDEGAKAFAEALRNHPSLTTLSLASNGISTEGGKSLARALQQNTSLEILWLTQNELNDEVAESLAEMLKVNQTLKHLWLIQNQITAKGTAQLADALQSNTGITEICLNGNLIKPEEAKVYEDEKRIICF

outcome, active:
O=C(N/N=C/c1ccccn1)c1cc(-c2ccc(Br)cc2)nc2ccccc12
O=c1[nH]c(-c2ccccn2)nc2sc(-c3ccccc3)cc12
COc1cccc(N(C(=O)CCl)C(C(=O)NCCc2ccccc2)c2cccs2)c1 (configuration not stated)
Cc1sc2nc(CSc3ccccc3)nc(N3CCC(C(N)=O)CC3)c2c1C
CC(C)(C)c1ccc(-n2ncc3c2CCCC3NC(=O)C2(C(N)=O)CC2)cc1 (configuration not stated)
COc1ccc(-c2nnc(NC(=O)c3ccc(F)cc3)o2)cc1
Cn1c(Sc2ccc(Br)cc2)c(C=O)c2ccccc21
COc1cccc(C(=O)Oc2c(Br)cc(Br)cc2/C=N/NC(=O)c2cc(C)[nH]n2)c1
Cc1ccc2c(c1)[nH]c1c(N3CCN(Cc4ccccc4)CC3)ncnc12
Cn1c(=NC(=O)CCl)sc2ccccc21
CC1(C)N=C(N)N=C(N)N1c1ccc(OCCCOc2ccccc2)c(Cl)c1.CCS(=O)(=O)O
COc1ccc(CCNc2ncnc3c2oc2ccccc23)cc1OC.Cl
Cc1c(C(=O)Nc2nc3ccccc3[nH]2)oc2ccc(Br)cc12
Cc1cccc2cc(/C=N/NC(=O)c3ccccc3O)c(Cl)nc12
COc1cc(F)ccc1CN1CCC(C(=O)Nc2ccc(Oc3ccccc3)nc2)CC1
Cc1ccc(S(=O)(=O)c2cc3cc(Br)ccc3oc2=O)cc1
CC1CCc2c(sc(NC(=O)CSc3ncn[nH]3)c2C#N)C1 (configuration not stated)
COc1ccc(CCNc2ncnc3sccc23)cc1OC
COc1cc(SC)ccc1C(=O)Nc1nc2ccccc2[nH]1
CCOC(=O)c1c(NC(=S)NCCc2ccccc2)sc2c1CC(C(C)C)OC2 (configuration not stated)
CC(Oc1ccc(Br)cc1)C(=O)Nc1nc(-c2ccccn2)cs1 (configuration not stated)
O=C(Nc1ccc(Oc2ccccc2)cc1)C1CCN(c2c3c(nc4ncnn24)CCC3)CC1
Cn1cc([N+](=O)[O-])c(C(=O)Nc2cc(Oc3ccccc3)cc([N+](=O)[O-])c2)n1
Cc1ccccc1-c1cc(C(=O)Nc2sc(C(=O)OC(C)C)c(C)c2C#N)c2ccccc2n1
COc1cccc(-c2nnc3n2N=C(C(C)(C)C)CS3)c1
O=C1CSc2ccc(C(=O)Nc3cccc(S(=O)(=O)Nc4ccc(Br)cc4)c3)cc2N1
O=C(OCn1ncc(Br)c(Br)c1=O)c1c(F)cccc1F
Cc1c([N+](=O)[O-])c2ccc(O)cc2n1-c1ccccc1
Cc1nc(SCC(=O)Nc2nc3ccccc3s2)c(C#N)c(C)c1C
COc1ccc2c(c1OC)C(=O)OC2Nc1nc(-c2ccccc2)cs1 (configuration not stated)
C=C1C(=O)O[C@@H]2C[C@@H](C)[C@@H]3C=CC(=O)[C@@]3(C)[C@@H](OC(C)=O)[C@H]12
O=C(Cn1ncc(Cl)c(Cl)c1=O)c1ccc(Cl)cc1
COc1ccccc1-c1cc(C(F)(F)F)nc(S(=O)(=O)CCCC(=O)Nc2cccnc2Cl)n1
COc1ccc2c(c1)c(C(C)=O)c(C)n2CCc1ccccc1
CCN(CC)S(=O)(=O)c1ccc(C(=O)Nc2ccc(Cc3ccncc3)cc2)cc1
CC(=O)n1cc(N(C(=O)CCl)c2ccccc2)c2ccccc21
COc1ccc(C(=O)N/N=C(\c2ccccc2)c2ccccn2)cc1
CCOc1ccc(-n2c(C)c(C(C)=O)c3cc(OC(C)=O)ccc32)cc1
Cc1cc(C(=O)CSc2nc3ccccc3c(=O)n2C)c(C)n1CC1CCCO1 (configuration not stated)
COc1ccccc1NS(=O)(=O)c1cccc(-n2c(O)c(C=Nc3ccccc3C(=O)O)c3ccccc3c2=O)c1
O=C(CCl)N(c1ccccc1)c1c[nH]c2ccccc12
O=C(Nc1cc(C(F)(F)F)cc(C(F)(F)F)c1)Nc1cnn(-c2ccc([N+](=O)[O-])cc2)c1C(F)(F)F
Fc1ccccc1/C=N/Nc1nc(-c2ccccn2)nc2ccccc12
CCCc1cc(=O)n2[nH]cc(-c3ccc(Cl)cc3)c2n1
Cc1csc2c(N3CCN(C(=S)Nc4ccc(C(F)(F)F)cc4)CC3)ncnc12
CCCCN(c1ccccc1)c1ncnc(N)c1[N+](=O)[O-]
CC1=C(C(=O)NC2CCCc3c2cnn3-c2ccc(F)cc2F)OCCO1 (configuration not stated)
COc1ccc(-n2c(C)c(C(C)=O)c3cc(O)ccc32)cc1
CCOC(=O)c1c(N2C(=O)Nc3cc(Cl)c(Cl)cc3N2O)sc2c1CCCCC2
CN1C(=O)/C(=C/c2ccccc2Cl)Sc2ccc(C(=O)N3CCCC3)cc21
CCS(=O)(=O)c1ncc(Cl)c(C(=O)Nc2ccc(C)cc2)n1
CN(Cc1ccccc1)S(=O)(=O)c1nnc(NC(=O)c2ccc(F)cc2)s1
O=C(NC1CCCCC1)C(c1cccnc1)N(C(=O)CCl)c1ccccc1Cl (configuration not stated)
CC(C)(C)c1cc(NC(=O)CCl)n(-c2ccccc2)n1
CS(=O)(=O)c1ccc(C(=O)OCc2nnc(-c3ccccc3)o2)cc1[N+](=O)[O-]
O=C(NNC(=O)c1ccccc1OCc1ccc(F)cc1)c1ccccc1O
Cc1cccc(CSc2cccc3cccnc23)c1
CCOc1ccc(/C=C/C(O)=C2/C(=O)N(C)C3(C)CC2c2ccccc2O3)cc1OC (configuration not stated)
Cc1ccc(CSC(Nc2ccc(F)cc2)=C(C#N)C#N)cc1
COc1cccc(NS(=O)(=O)c2ccc3c(c2)CCN3C(C)=O)c1
CCCC1/C(=N/O)CC(c2ccccc2)NC1c1ccccc1 (configuration not stated)
O=C(Nc1nnc(-c2ccc3c(c2)OCCO3)o1)c1ccc(Cc2ccccc2)cc1
CC(=O)c1ccc(N2CCN(S(=O)(=O)c3ccc4c(c3)CC(C)N4C(C)=O)CC2)cc1 (configuration not stated)
CC(C)N1C(=O)/C(=C/c2nc3ccccc3c(=O)n2-c2ccccc2)c2ccccc21
O=C(CCl)N(Cc1cc(=O)[nH]c2ccccc12)c1ccccc1
Brc1ccc2ncnc(Nc3cccc4ccccc34)c2c1
C=CCSc1nc2ccccc2n1C(=O)/C=C/c1ccc(OC)c(OC)c1
